{
  "source": "PubChem BioAssay AID1902",
  "about": "(Broad Institute, 2009)",
  "note": "Among all 3,200 compounds or so, about 2,900 (91%) were called active.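 How the source made its calls: active means EC50 no more than a set limit of log units above the highest dose; inactive means the rest.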 The set was probably picked from earlier hits. This is one part of the list. Entries with a potency or affinity are not part of this list.",
  "data": [
    {"assay": "S. pyogenes SKKanGAS kanamycin growth inhibitors – SKKanGAS strain, luminescence, dose confirmation, streptokinase promoter inhibitor project, dose response (AID 1902);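 further: lower survival reflects blocked streptokinase promoter driving kanamycin resistance gene; 0% = DMSO median and -100% = tetracycline positive control median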", "conditions": "kanamycin survival, BacTiterGlo, 6 h; at 15 µM (top of the series)", "values": [
      {"compound": "N#C/C(=C\\c1ccc(/C=C(/C#N)c2nn(CCO)c(N)c2C#N)cc1)c1nn(CCO)c(N)c1C#N", "activity change, negative = inhibition": "-60.6% (active)"}
    ]}
  ]
}
